MBNL1 CUG block: blocks human MBNL1 binding to CUG repeat RNA; TR-FRET MBNL1-His/biotin-(CUG)12 binding, 665/545 ratio; actives 0.036% (n = 280,000); Q9NR56; AID 2675; Potency, µM (highest dose often 57.5 µM), without a hit: at the top dose activity change, negative = inhibition, hits mostly inhibitors; active = well fitted inhibition curve with a large enough effect in the signal ratio, with a control signal flat, not every such curve was filed as active; inconclusive = small, poorly fitted or top-dose-only effect, or effect the other way, or a change in a side signal; inactive = no such curve, though single readings can be large or run the other way; the % refers to the signal ratio; also: potency is read from the fitted curve at half-maximal effect; % is scaled to controls: 0 for no effect and ±100 for the full control effect
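Inhibition of protein-RNA binding appears as loss of TR-FRET between terbium anti-His antibody on MBNL1-His and streptavidin-XL665 on biotin-(CUG)12. Activity is normalized to buffer-only and uninhibited-complex controls.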
Six1-Eya2 blk: inhibitors of human Six1/Eya2 interaction. AlphaScreen GST-Six1/His-Eya2 binding, biochemical; stronger effect = lower value. actives 0.56% (n = 360,000). Q15475+O00167. activity change, % (concentration not given with the values); also: % is scaled to controls: 0 for no effect and ±100 for the full control effect
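AlphaScreen with GST-Six1 and His-Eya2 (5X mix: 250 nM and 500 nM), glutathione donor and nickel acceptor beads; buffer 50 mM Tris pH 8.0, 300 mM NaCl, 1 mM TCEP; 1 h at 37 C in the dark.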
uPA generation: blocks generation of uPA at the cell surface | Potency, µM (doses to about 38.3 µM), inactives show at the top dose activity change, negative = inhibition, hits mostly inhibitors | cell surface uPA generation assay, qHTS | actives 0.31% (n = 330,000); active = well fitted inhibition curve with a large enough effect; inconclusive = small, poorly fitted or top-dose-only effect; inactive = no such curve, though single readings can be large or run the other way; tested in mouse RAW 264.7 cells; also: potency is read from the fitted curve at half-maximal effect; % is scaled to controls: 0 for no effect and ±100 for the full control effect; nearly all actives have a fitted effect of over 55% in size
CtBP-E1A blk: inhibitors of CtBP/E1A interaction | activity change, % (no concentration beside the values) | AlphaScreen GST-E1A/His-CtBP binding, 1536-well; stronger effect = lower value | actives 0.49% (n = 340,000); also: % is scaled to controls: 0 for no effect and ±100 for the full control effect
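Steps: dispense buffer (Tris pH 8.0, NaCl 300 mM, TCEP 1 mM, BSA, Tween 20); add 5X protein mix (GST-E1A, His-CtBP, 125 nM each); pin 23 nL compound; 2 h at 37 °C, dark; add 5X beads (50 ug/mL); 1 h; read.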
Mito fusion act: inhibitors of mitochondrial division or activators of mitochondrial fusion; S. cerevisiae fusion-defective mutant growth rescue, CellTiterGlo 48 h; Potency, µM (highest dose often 46.1 µM), inactives show at the top dose growth rescue (activation), actives largely listed as activators; actives 0.23% (n = 320,000); active = well fitted activation curve with a large enough effect; inconclusive = small, poorly fitted or top-dose-only effect; inactive = no such curve, though single readings can be large or run the other way; also: potency is read from the fitted curve at half-maximal effect; % of control where 0% means no effect; nearly all actives have a fitted effect of over 45% in size
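Read-out: ATP-based luminescence (CellTiterGlo, 10 min ambient) reporting growth of fusion-defective ts yeast after 48 hours at 37C on glycerol/ethanol YPEG medium in the presence of compound.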
* = called active by the depositor; u = inconclusive; x = no result shown; [ ] = remark or other dose. An excerpt weighted towards active compounds, which were near 1.1% of everything screened. Rule as the data show it, unless noted: active = activity change below about -65%; inconclusive = mostly about -30% to -63%; inactive = weaker than that.

SMILES	MBNL1 CUG block	Six1-Eya2 blk	uPA generation	CtBP-E1A blk	Mito fusion act
COc1ccc(-c2c(C)[nH]n3c(=O)c(Cc4ccccc4)c(C)nc23)cc1	-10%	-67*	-8%	-71*	12%
COCCNc1nc(=S)[nH]c2cc(OC)c(OC)cc12	-8%	-80*	2%	-87*	-1%
CC#CC#Cc1cccc(=O)o1	u	-10	5µM*	x	-17%
COc1ccc(C(CCNCc2ccc(OC(C)C)cc2)C(C)C)cc1 (stereo not given)	x	4	-6%	8	-24%
COc1ccc(/C=C(\C#N)C(=O)NCCc2ccccc2)cc1OCc1ccccc1	x	3	-8%	-7	9%
COc1cccc(/C=N/NC(=O)c2ccc3nc[nH]c3c2)c1O	7%	-87*	-2%	-96*	2%
Cc1ccc(Nc2c(-c3ccccn3)nc3cc(C)ccn23)cc1	28%	-82*	-2%	-93*	-9%
O=C(O)c1ccccc1N=Nc1c(O)[nH]c2ccc([N+](=O)[O-])cc12	16%	-72*	3%	-85*	6%
CC1C(=O)N(C)C(=O)c2nc[nH]c21 (stereo not given)	x	x	x	x	-2%
O=C(Nc1ccc2c(c1)OCO2)c1ccc2nc([C@@H]3O[C@H](CO)[C@H](O)[C@H](O)[C@H]3O)[nH]c2c1	x	-7	x	1	x
O=C(Nc1ccc(Br)cc1F)c1cc(S(=O)(=O)NC2CCCCC2)ccc1F	x	x	x	x	4%
CCCOc1ccc(/C=N/Nc2cc(N3CCOCC3)ncn2)c(O)c1	8%	-18	u	x	-2%
COc1cc2[nH]c(=S)nc(NCc3ccccn3)c2cc1OC	-7%	-70*	1%	u	u
O=C(/C=C/c1ccccc1)CC(=O)c1ccccc1O	-5%	-5	8.9µM*	x	-2%
COc1ccc(CN2C[C@@H](CO)O[C@@H](n3cnc4c(N(C)C)ncnc43)C2)cc1	x	-5	x	0	x
Cc1ccc(-c2nc3cnccn3c2Nc2ccc3c(c2)OCO3)o1	14%	-9	-12%	-14	-9%
O=S(=O)(O)c1cccc2cccc(Nc3ccccc3)c12	x	-12	u	-2	x
Cc1ccc(-c2nnc(Nc3ccc(Br)cc3)c3ccccc23)cc1S(=O)(=O)N1CCN(C)CC1	x	x	x	x	-5%
O=C(Nc1nnc(-c2cccs2)o1)c1cc(-c2ccccc2)nc2ccccc12	11%	-16	u	-5	13µM*
CCOc1ccccc1NC(=O)CCSc1nc2n[nH]c(C)c2c(=N)n1-c1ccccc1Cl	u	-12	x	-14	2%
O=C(Nc1nccs1)c1ccccn1	-1%	-87*	-11%	u	-1%
Cc1cc(F)c(F)c(C(=O)N2CCOCC2)c1Cl	-7%	-92*	-1%	3	-2%
CC(=O)c1ccc(OC(=O)CCc2ccccc2)cc1	-3%	-79*	15%	u	0%
Cc1cccc(N(Cc2cc(=O)[nH]c3ccccc23)C(=O)CCl)c1	106%	-5	7.1µM*	x	-17%
CC1CC(C)CN(C(=O)c2ccc3c(c2NCCO)C(=O)c2ccccc2C3=O)C1 (stereo not given)	u	-70*	-8%	u	5%
SMILES	MBNL1 CUG block	Six1-Eya2 blk	uPA generation	CtBP-E1A blk	Mito fusion act
COC(=O)c1ccc(OC(=O)/C=C/c2ccco2)cc1	u	-85*	2%	-93*	-2%
Oc1ccc(/C=N/NC(=S)N/N=C/c2ccc(O)cc2)cc1	u	u	-7%	-67*	-2%
Oc1c(Cl)cc(Cl)cc1/C=N/Nc1ncc(Br)cn1	-2%	-9	0%	-28	-6%
C[C@H]1COc2cccc(N(C)CCO)c2S(=O)(=O)N1	x	-2	x	4	x
CC1(C)CCC=[N+]1[O-]	x	x	x	x	-31%
COc1ccc2nc(NC(=O)c3cccc(N4C(=O)CCC4=O)c3)sc2c1	x	-2	4.5µM*	-1	-5%
CCOc1ccc(-n2nc3ccc(N)cc3n2)cc1	24%	3	10µM*	x	2%
Cc1cc(C)nc(SC2c3cccc4cccc(c34)C2NS(=O)(=O)c2ccccc2)n1 (stereo not given)	2%	-4	-5%	-2	20µM*
Oc1ccc(/C=C/c2cc(O)cc(O)c2)cc1	u	-25	6.3µM*	-28	-31%
CC(=O)NC(c1ccc(F)c(F)c1)c1nc(-c2ccc3c(c2)OCO3)cs1 (stereo not given)	x	-9	x	-2	x
CC(C)C[C@H]1CNC(=O)C(=O)N1CC1CCN(CC2CCC(C(C)(C)C)CC2)CC1 (stereo not given in full)	x	-1	18%	5	x
NC(=O)c1cc[n+](CC2=C(C(=O)O)N3C(=O)[C@@H](NC(=O)[C@@H](c4ccccc4)S(=O)(=O)[O-])[C@H]3SC2)cc1	x	x	x	x	-36%
Cc1[nH]c(=O)[nH]c(=O)c1/C=N/NC(=O)[C@H](C)N	-9%	-66*	-17%	-30	0%
CCCCCCCCSC1=CC(=O)C(OC)=C(OC)C1=O	x	1	x	-1	x
Cc1ccc(S(=O)(=O)CCC(=O)Nc2nc(-c3ccncc3)cs2)cc1	2%	-5	5%	x	4%
Cc1onc(-c2ccccc2)c1C(=O)NC(=S)NNC(=O)c1ccc(O)cc1	u	-9	-4%	-4	-1%
NC(c1csc(Nc2nncc3ccccc23)n1)c1ccccc1Cl (stereo not given)	x	-2	x	-3	x
COC(=O)C1CSC(C)(C)C(=O)N1 (stereo not given)	-5%	3	-17%	11	0%
O=[N+]([O-])c1ccc(O)c(-c2nn[nH]n2)c1	u	-92*	4%	-94*	-7%
COc1ccc(NC(=O)c2c(NC(=O)CNCc3ccco3)sc3c2CCC3)cc1	0%	-2	-4%	-9	-3%
N#CC(C#N)=Cc1ccc(OC(=O)c2ccccn2)cc1	3%	-68*	-5%	u	0%
Cc1nc2ccc(C(=O)N/N=C/c3ccccc3O)cc2[nH]1	u	-80*	-5%	-88*	-13%
CN(CC(=O)Nc1c(Cl)cccc1Cl)C(=O)c1cc(-c2cccs2)nn1-c1ccccc1	x	-7	-2%	-23	20µM*
CN(C)S(=O)(=O)c1cccc(NC(=S)N/N=C/c2ccc(O)c(O)c2O)c1	8%	-93*	-2%	-97*	-4%
O=C1c2ccccc2C(c2nnnn2-c2ccc3c(c2)OCCO3)N1CCc1ccccc1F (stereo not given)	x	1	x	2	x
O=C(Nc1cccc(NC(=O)c2ccc(-c3ccc(Br)cc3)o2)c1)c1ccccc1	8%	3	-1%	9	-4%

Compound activity from PubChem.
